Data as given in PubChem BioAssay AID1159580 (chemical genetic matrix, 2015).
Several values for one entry are separate records, joined by “and”; a condition that tells them apart may be missing. Equal values may be shown once. Out of some 5,500 compounds screened, about 2,000 (36%) were called active. Not shown: some 18% with an inconclusive outcome. Rule as the data show it: active = normalized growth mostly below about 0.91 (no sharp cut-off); inconclusive = no clear call, values can overlap the other calls; inactive = mostly above about 0.92. This is one part of the list.

Experiment: chemical genetic growth profiling, strain panel (AID 1159580);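 also: tested at 20 µM; growth read once vehicle control cultures reached saturation at 30 °C; 1 = growth at the plate median or of vehicle wells; lower values mean less growth of the strain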
Settings: S. cerevisiae deletion strains, growth OD

Measured: normalized growth

NC(C(=O)O)C(O)C(=O)O (stereo not drawn)
inactive: locus YAL013W, strain DEP1, active compounds read low 1.04 | locus YAL021C, strain ccr4, active compounds read low 0.941 | locus YAL026C, strain drs2, active compounds read low 0.998 | locus YAL030W, strain snc1, active compounds read low 0.98 | locus YBL061C, strain skt5, active compounds read low 0.996 | locus YBR009C, strain hhf1, active compounds read low 0.955 | locus YBR021W, strain FUR4, active compounds read low 0.993 | locus YBR023C, strain chs3, active compounds read low 0.994 | locus YBR171W, strain sec66, active compounds read low 0.997 | locus YBR229C, strain ROT2, active compounds read low 1.01 | locus YBR231C, strain swc5, active compounds read low 1.03 | locus YBR279W, strain paf1, active compounds read low 0.993 | locus YCL011C, strain gbp2, active compounds read low 0.98 | locus YCL016C, strain dcc1, active compounds read low 0.978 | locus YCL029C, strain bik1, active compounds read low 1.03 | locus YCL061C, strain MRC1, active compounds read low 1 | locus YCL069W, strain vba3, active compounds read low 0.991 | locus YCR088W, strain abp1, active compounds read low 1 | locus YDL005C, strain med2, active compounds read low 0.982 | locus YDL035C, strain GPR1, active compounds read low 1.02 | locus YDL040C, strain nat1, active compounds read low 0.996 | locus YDL074C, strain BRE1, active compounds read low 1.02 | locus YDL101C, strain DUN1, active compounds read low 1.02 | locus YDL134C, strain PPH21, active compounds read low 1.01 | locus YDL185W, strain tfp1, active compounds read low 1.02 | locus YDL192W, strain arf1, active compounds read low 1.02 | locus YDR001C, strain nth1, active compounds read low 0.97 | locus YDR069C, strain doa4, active compounds read low 0.969 | locus YDR101C, strain arx1, active compounds read low 1.04 | locus YDR137W, strain rgp1, active compounds read low 0.982 | locus YDR159W, strain sac3, active compounds read low 1.05 | locus YDR162C, strain NBP2, active compounds read low 1.04 | locus YDR195W, strain ref2 0.973 | locus YDR297W, strain sur2, active compounds read low 0.994 | locus YDR318W, strain mcm21, active compounds read low 1.01 | locus YDR334W, strain swr1, active compounds read low 0.983 | locus YDR335W, strain msn5, active compounds read low 0.986 | locus YDR388W, active compounds read low 1.02 | locus YDR392W, strain spt3, active compounds read low 0.91 | locus YDR502C, strain sam2, active compounds read low 1.03 | locus YEL003W, strain gim4, active compounds read low 0.999 | locus YEL037C, strain rad23, active compounds read low 0.983 | locus YEL061C, strain CIN8 (second series), active compounds read low 0.99 | locus YEL061C, strain CIN8, active compounds read low 1.01 | locus YER015W, strain faa2, active compounds read low 0.997 | locus YER016W, strain bim1, active compounds read low 0.991 | locus YER110C, active compounds read low 1.03 | locus YER111C, strain swi4, active compounds read low 0.994 | locus YER155C, strain BEM2 (second series), active compounds read low 1.03 | locus YER155C, strain BEM2, active compounds read low 0.983 | locus YER167W, strain BCK2, active compounds read low 1.01 | locus YFR010W, strain ubp6, active compounds read low 0.986 | locus YGL078C, strain dbp3, active compounds read low 1.02 | locus YGL086W, strain mad1, active compounds read low 1 | locus YGL167C, strain pmr1, active compounds read low 0.969 | locus YGL173C, strain kem1, active compounds read low 0.999 | locus YGL227W, strain vid30, active compounds read low 0.997 | locus YGL240W, strain doc1, active compounds read low 1 | locus YGL248W, strain PDE1, active compounds read low 1.02 | locus YGL253W, strain hxk2, active compounds read low 1.02 | locus YGR078C, strain PAC10, active compounds read low 1.02 | locus YGR135W, strain pre9, active compounds read low 1.01 | locus YGR252W, strain gcn5, active compounds read low 0.999 | locus YHR013C, strain ard1, active compounds read low 0.969 | locus YHR027C, strain rpn1, active compounds read low 0.991 | locus YHR030C, strain SLT2, active compounds read low 1 and 1.03 | locus YHR079C, strain IRE1 (second series), active compounds read low 1.02 | locus YHR079C, strain IRE1, active compounds read low 1.03 | locus YHR094C, strain hxt1, active compounds read low 1.02 | locus YHR129C, strain ARP1, active compounds read low 1.01 | locus YHR142W, strain chs7, active compounds read low 0.983 | locus YHR200W, strain rpn10, active compounds read low 1.02 | locus YIL066C, strain RNR3, active compounds read low 1.02 | locus YIL073C, strain SPO22, active compounds read low 1.09 | locus YIL125W, strain kgd1, active compounds read low 1.01 | locus YIR030C, strain dcg1, active compounds read low 1.02 | locus YJL092W, strain hpr5, active compounds read low 0.986 | locus YJL095W, strain BCK1 (second series), active compounds read low 0.993 | locus YJL095W, strain BCK1, active compounds read low 1.03 and 1.06 | locus YJL115W, strain asf1, active compounds read low 0.965 | locus YJL129C, strain trk1, active compounds read low 1.02 | locus YJL134W, strain LCB3, active compounds read low 1.01 | locus YJL154C, strain vps35, active compounds read low 0.987 | locus YJL164C, strain tpk1, active compounds read low 0.96 | locus YJL166W, strain qcr8, active compounds read low 0.988 | locus YJL168C, strain set2, active compounds read low 1.01 | locus YJL187C, strain SWE1 (second series), active compounds read low 1.03 | locus YJR043C, strain POL32, active compounds read low 1.02
